The entries come from a sample that favours hits as a whole.
Dicer inh = inhibitors of Dicer pre-microRNA processing, primary screen, biochemical, cat-ELCCA, chemiluminescence; Endoribonuclease Dicer (Homo sapiens), Q9UPY3; AID 1347074, 2019; 47,000 compounds, 6% hits; cat-ELCCA pre-miR-21 Dicer processing; stronger effect = higher value; z-score at 25 µM; in the data active = z-score above about 3, passing the limit was not always enough;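 also: higher signal means more uncleaved substrate so more Dicer inhibition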
Large screens that a line does not name were inactive.

O=S(=O)(CCN(Cc1cccs1)S(=O)(=O)c1ccc(Cl)cc1)c1ccc(Cl)cc1	none
CC1CCc2c(sc(NC(=O)CSc3nnc(-c4ccncc4)n3Cc3ccccc3)c2C#N)C1 (stereo not given)	none
Cc1nn2c(N)cc(-c3ccccc3)nc2c1-c1ccccc1	Dicer inh 3.8
N#CC(CO)Cc1ccc(N2CCCCC2)c([N+](=O)[O-])c1 (stereo not given)	none
Cc1c(S(=O)(=O)NC2CCCCNC2=O)sc2ccc(Cl)cc12 (stereo not given)	none
O=C1CC(c2ccco2)CC2=C1C(c1ccccc1)n1nc(C(F)(F)F)nc1N2 (stereo not given)	none
Cc1ccccc1CN1c2cccc3cccc(c23)S1(=O)=O	none
CCC(Oc1ccccc1)C(=O)Nc1nc2c(s1)C(=O)CC(C)(C)C2 (stereo not given)	none
S=C(N/N=C/c1cccnc1)NC1CC2CC1C1C=CCC21 (stereo not given)	none
Cc1c(NC(=O)COC(=O)CN2C(=O)C(=O)c3ccccc32)c(=O)n(-c2ccccc2)n1C	Dicer inh 3.78
Cc1onc(-c2ccccc2)c1C(=O)NCCNC(=O)c1c(-c2ccccc2)noc1C	none
COc1ccc(/C=C/c2nn3c(Cc4ccccc4)nnc3s2)cc1	none
Cc1onc(-c2c(Cl)cccc2Cl)c1C(=O)NCCO	none
COc1ccc(O)c(C2=Nc3ccccc3N=C(c3ccco3)C2)c1	none
COc1nccnc1NS(=O)(=O)c1ccc(NC(=O)c2ccc(Br)cc2)cc1	none
O=C(Nc1nc2ccccc2n1CCN1CCCCC1)C1CCCCC1	none
COC(=O)c1cc([N+](=O)[O-])nn1Cc1ccccc1	none
CC(CC(=O)O)CC(=O)Nc1ccccn1 (stereo not given)	none
Cn1nccc1NC(=S)Nc1ccc(Br)cc1OC(F)(F)F	none
CC(=O)Oc1ccc2oc(=O)sc2c1	none
Cc1nnc(NC(=O)CCCC(=O)O)s1	Dicer inh 3.73
CN(C(=O)CN1CCOCC1)n1cnc2ccsc2c1=O	none
Cc1c(S(=O)(=O)Nc2ccc(Cl)c(Cl)c2)sc2ccc(Cl)cc12	none
CCOC(=O)c1c(O)c2ccccc2[nH]c1=O	none
CCOC(=O)c1snc2c(=O)[nH]cnc12	none
CCCOc1ccc(-c2[nH]ncc2Oc2ccccc2)c(O)c1	none
N/C(=N\OCc1c(Cl)cccc1Cl)c1ccc(Cl)cc1	none
CC1CC2(CC(C)(c3csc(N)n3)OC2=O)C(=O)O1 (stereo not given)	none
O=C1CC(N2CCN(CCO)CC2)C(=O)N1c1ccc(Cl)cc1 (stereo not given)	none
CN(NC(=O)c1ccc(Cl)cc1)c1cnn(C)c(=O)c1Cl	none
Cc1ccc(O)c(C2=Nc3ccccc3N=C(c3ccco3)C2)c1	Dicer inh 4
Cc1onc(-c2c(Cl)cccc2Cl)c1CSC(=S)N(C)C	Dicer inh 6.6
CCNc1nc2c(c(=O)n(C)c(=O)n2C)n1CCC(C)C	none
Cc1cc2nc3c(c(C(F)(F)F)n2n1)CCc1ccccc1-3	none
CCN(CC)CCCC(C)Nc1nc(C)nc2cc(Cl)ccc12 (stereo not given)	none
CC(C)n1c(Oc2ccc(F)cc2)nc2c1c(=O)n(C)c(=O)n2C	none
CCSC1=C(C#N)C(c2ccc(Br)cc2)CC(=O)N1 (stereo not given)	none
CN(C)/C=N/c1nnc(SCc2ccc([N+](=O)[O-])cc2)s1	none
N#Cc1c(OCC(F)(F)F)cccc1OCC(F)(F)F	none
Cc1ccc(S(=O)(=O)N(C(=O)c2cccnc2)c2ccc3oc(=O)sc3c2)cc1	Dicer inh 5
O=C(CN1C(=O)NC2NC(=O)NC21)NC1CCCCC1 (stereo not given)	Dicer inh 3.2
N=C(N)c1cc(Cl)cc(Cl)c1	none
S=c1sc2c(s1)SCC1(CS2)OCCO1	none
CCN(CC)c1ccc(Nc2nc(-c3ccc(O)cc3O)cs2)cc1	none
CSC(N)=Nc1ccc(Cl)c(Cl)c1	none
CCOC(=O)c1csc(-c2ncc(C(F)(F)F)cc2Cl)n1	none
Cc1nn(S(=O)(=O)c2ccc(Cl)c(Cl)c2)c(C)c1Cc1c(F)cccc1Cl	none
Cn1c(=O)[nH]c(=O)c2c1nc(NCc1ccco1)n2Cc1ccc(F)cc1	none
Clc1ccccc1-c1ccc(-c2nn3c(-c4ccco4)nnc3s2)o1	none
Fc1ccccc1CN1CCN(Cc2c[nH]c3ccccc23)CC1	Dicer inh 3.66
CCOC(=O)c1ccc(N=C(N)SCc2ccccc2)cc1	none
Cc1cc(C(=O)n2cc(C)c(-c3cccs3)n2)c(C)o1	none
Cc1cc(Cc2ccc(N)c(C)c2)ccc1N	none
CCn1c(=S)[nH]c2sc(C)c(C)c2c1=O	none
COc1ccc(OC)c(NC(=O)CSc2nccn2C)c1	none
O=C(Oc1ccc2cc(Br)ccc2c1)c1ccco1	Dicer inh 5.8
COc1ccc(-c2nc3c4c5c(sc4ncn3n2)CCCCC5)cc1	none
N#C/C(=C\c1ccc(Cl)cc1Cl)C(N)=S	none
Cc1cc(C)c2c(C)nn(-c3ccc(C)c(C)c3)c2n1	none
Cc1c(C)c(C)c(CSCC(=O)NNC(=S)NCCc2ccccc2)c(C)c1C	none
CN=C(Nc1cc(C)c(C)cc1C)SC	none
C/C(=C\C#N)NC(=O)c1nccnc1C(=O)O	Dicer inh 4.6
Cc1ccc(C)n1-c1ccc(Cl)c(C(=O)O)c1	Dicer inh 8.24
COc1ccc(C2CC(=O)C3=C(C2)NC(C)=C(C(=O)OCC(C)C)C3c2ccc3c(c2)OCO3)cc1 (stereo not given)	none
O=[N+]([O-])c1ccc(Oc2ccccc2F)nc1	none
Cc1cc(S(=O)(=O)Oc2c(Cl)cccc2Cl)cc(C)c1F	none
O=C1CC(c2cccs2)CC2=C1C(c1ccc(Cl)c(F)c1)Nc1ccccc1N2 (stereo not given)	Dicer inh 4.2
CC(C)CCC(O)(CCN1CCCCC1)c1ccccc1 (stereo not given)	none
CS(=O)(=O)c1sc(Br)c2c1C(=O)CCC2	Dicer inh 4.4
Cc1onc(-c2ccccc2)c1C(=O)Nc1sc2c(c1C#N)CCC(C)C2 (stereo not given)	Dicer inh 4.7
N#Cc1c(-c2ccccc2)c(-c2ccccc2)nn(CC(=O)NNC(=O)Nc2cccc(C(F)(F)F)c2)c1=O	none
NC(=O)c1cc2c(c([N+](=O)[O-])c1)-c1c(cc(C(N)=O)cc1[N+](=O)[O-])C2=O	none
Cc1onc(-c2ccccc2)c1CNS(=O)(=O)c1ccc(-n2cccn2)cc1	none
O=c1[nH][nH]c(=S)n1-c1cccc(C(F)(F)F)c1	none
COc1ccc(-c2nc(-c3ccc(C)cc3)no2)cc1OC	none
CCCNC(=O)Cn1nc(C(F)(F)F)c(Br)c1C	none
O=C(Nc1ccc(F)cc1F)N1CCN(Cc2ccccc2)CC1	Dicer inh 3
O=C(O)c1nccnc1C(=O)N1CCC(O)CC1	none
ON/C=N/c1nc2c(s1)CCc1ccccc1-2	none
Cc1ccc(C(=O)CC2(O)C(=O)N(CCc3ccccc3)c3ccc(Br)cc32)s1 (stereo not given)	Dicer inh 4.9
CCOC(=O)N1CCC(NC(=O)Nc2ccc3c(c2)CCO3)CC1	Dicer inh 5
Cc1ccc(C(=O)NC2(NCc3ccc(Cl)cc3)C(=O)c3ccccc3C2=O)cc1	none
Cc1ccnc(NC(c2ccc(C)s2)c2ccc3cccnc3c2O)c1 (stereo not given)	none
COc1ccc(-c2nc(-c3ccc(Cl)cc3)no2)cc1OC	none
CO/N=C1\CC(C)(C)Cc2c(-c3ccn(C(=O)c4cccc(C(F)(F)F)c4)n3)sc(SC)c21	none
C=CCOc1ccc2c(=O)c(Oc3cccc(C)c3)coc2c1	none
CC(=O)c1ccc(N2CCN(S(=O)(=O)c3ccc(S(=O)(=O)c4ccccc4)s3)CC2)cc1	none
Cc1ccc(N2C(=O)c3oc4ccccc4c(=O)c3C2c2ccccc2)nc1 (stereo not given)	none
CNC(=S)N(CCS(=O)(=O)c1ccc(Cl)cc1)Cc1cccs1	Dicer inh 3.2
CC(=O)Oc1c(-c2ccccc2)sc2ccccc12	none
Clc1nc(SCc2ccccc2)nc2ccccc12	none
Cc1ccc(-n2nc3cc(N)c(Cl)cc3n2)cc1	none
O=C1CC(c2cccs2)CC2=C1C(c1cccc(O)c1)Nc1ccccc1N2 (stereo not given)	Dicer inh 3.2

Bioassay records (PubChem)
